A selection: hits, their analogues and other compounds. The true share with any hit is near 3.5%.
TEAD-YAP block – TEAD-YAP interaction inhibition, primary screen, TEAD-YAP interaction inhibitor project, luminescence, HEK-TIYL cells | AID 1259422, 2018 | inhibition, % at 9.12 µM | TEAD-Gal4/YAP UAS-luciferase luminescence | 1.4% of 640,000 active; in the data active means inhibition above about 32%;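 further: 0% = median of test compound wells and 100% = reference inhibitor wells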
GPR151 ag – activators of human GPR151, primary screen, cell-based, PathHunter beta-arrestin, luminescence | 1% of 650,000 active | PathHunter beta-arrestin GPR151 cells | activation, % at 11.2 µM | AID 1508602, 2020; in the data active means activation above about 4.9%;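 further: 0% = median of compound wells and 100% = cells with positive control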
MITF primary – MITF inhibitors, primary screen, biochemical, AlphaScreen, human. AlphaScreen MITF homodimerization, bead proximity signal. inhibition, % at 2.6 µM. 0.91% of 650,000 active; in the data active means inhibition above about 50%;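 further: 0% = vehicle wells with protein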
FBW7 act – FBW7 E3 ligase activators, primary screen, biochemical, AlphaScreen, human; F-box/WD repeat-containing protein 7 (Homo sapiens), Q969H0; AlphaScreen FBW7–phospho-cyclin E peptide binding, activator screen; normalized activity (activation), % at 26.1 µM; 0.13% of 650,000 active; AID 1259310, 2017; in the data active means normalized activity above about 1.9%;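 further: purified mutant Fbw7 with reduced substrate affinity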
GPR151 conf act – GPR151 activators, triplicate retest, confirmation, cell-based, PathHunter beta-arrestin, luminescence | activation, % at 11.2 µM | shares compounds with GPR151 ag | GPR151 PathHunter beta-arrestin cells, 90 min; % of EA-reagent control over plate median | 6,700 tested, under 10 active;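 active means mean percent activation across replicates above the confirmation screen cutoff of 4.91%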
GPR119 ag – GPR119 activators in beta-arrestin cells, counter-screen for GPR151 activator project, cell-based, PathHunter beta-arrestin, luminescence, triplicate; shares compounds with GPR151 ag; 90 min; 0 = compound-well median, 100 = enzyme-acceptor control; activation, % at 11.2 µM; 0.3% of 6,700 active; AID 1508611, 2020;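 active means mean percent activation in the counterscreen above 29.09%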;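 further: counterscreen on off-target GPR119 to flag nonselective hits from the GPR151 activator screen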
Target sequence (Q8TDV5 whole entry, looked up): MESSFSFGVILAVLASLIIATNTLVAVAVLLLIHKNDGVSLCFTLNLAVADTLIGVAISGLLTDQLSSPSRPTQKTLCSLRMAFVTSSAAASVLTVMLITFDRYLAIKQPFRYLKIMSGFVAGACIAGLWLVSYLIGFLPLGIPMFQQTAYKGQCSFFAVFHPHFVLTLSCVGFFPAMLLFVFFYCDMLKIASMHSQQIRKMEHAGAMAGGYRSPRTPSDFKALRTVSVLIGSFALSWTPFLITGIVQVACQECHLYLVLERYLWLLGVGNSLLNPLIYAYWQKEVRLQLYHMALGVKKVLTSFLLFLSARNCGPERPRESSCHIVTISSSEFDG
* = called active by the depositor.

`CN(C)C1NC(=O)c2cc(-c3ccccc3)sc2N1` (stereo not drawn) gave TEAD-YAP block -9, GPR151 ag 7.0*, MITF primary -10, FBW7 act 0, GPR151 conf act -1 and GPR119 ag 0.
`CCSC1=C(C#N)C(c2ccc3c(c2)OCO3)C2=C(CCCC2=O)N1` (stereo not drawn) gave TEAD-YAP block 7, GPR151 ag 5.5*, MITF primary 16, FBW7 act 0, GPR151 conf act 1 and GPR119 ag 0.
Screening COCCNC(=O)c1ccc(CNC(=O)c2ccc3c(c2)OCO3)cc1 returned TEAD-YAP block -8, GPR151 ag -1, MITF primary 9 and FBW7 act 0.
`Cc1nc2c(c(=O)[nH]1)CN(C1CCCCC1)CC2` gave TEAD-YAP block 1, GPR151 ag 0, MITF primary 11 and FBW7 act 0.
For CC(C)(C)NS(=O)(=O)c1cc(Br)cc2c1N(C(=O)C1CC1)CC2 the results were TEAD-YAP block -5, GPR151 ag 1, MITF primary -6 and FBW7 act 0.
Screening CC(=O)Nc1ccc(Nc2cc(C)nc(Nc3cnccn3)n2)cc1 returned TEAD-YAP block -24, GPR151 ag 1, MITF primary 5 and FBW7 act 0.
Screening COc1ccc(-c2nc3c(c4c2C[C@H](c2ccccc2)OC4)CN(C(=O)N[C@@H](C)C(=O)OC(C)C)CC3)c(C)c1 returned GPR151 ag 6.2*, MITF primary -12, FBW7 act 0, GPR151 conf act 0 and GPR119 ag 3.
Screening COc1ccc(Cl)cc1NC(=O)C(=O)NCc1ccc(F)cc1 returned TEAD-YAP block 10, GPR151 ag -1, MITF primary 14 and FBW7 act 0.
Screening C#CCN1C(=O)S/C(=C/c2ccc(C(=O)OC)cc2)C1=O returned TEAD-YAP block 2, GPR151 ag 5.9*, MITF primary -6, FBW7 act 0, GPR151 conf act 0 and GPR119 ag -5.
`COc1ccc(CCC(=O)Nc2nc3c(s2)C(=O)CC(C)(C)C3)cc1` gave TEAD-YAP block 14, GPR151 ag 6.5*, MITF primary -7, FBW7 act 0, GPR151 conf act 0 and GPR119 ag -7.
`Cc1cccc(NC(=O)C(=O)NC2CCCCCC2)c1` gave TEAD-YAP block -52, GPR151 ag -1, MITF primary 0 and FBW7 act 0.
Cc1ccc(NC(=O)Cn2nnc(-c3ccc(Cl)cc3)n2)cc1[N+](=O)[O-] was read as TEAD-YAP block -51, GPR151 ag 1, MITF primary -3 and FBW7 act 0.
CCOC(=O)c1sc2ncn(/N=C/N(C)C)c(=O)c2c1C was read as TEAD-YAP block 9, GPR151 ag 7.1*, MITF primary 5, FBW7 act 0, GPR151 conf act 1 and GPR119 ag 4.
`CC1CCCN(c2nc3c(c(=O)[nH]2)CCN(CC2CCC=CO2)C3)C1` (stereo not drawn) gave TEAD-YAP block -4, GPR151 ag 9.5*, MITF primary -2, FBW7 act 1, GPR151 conf act 1 and GPR119 ag 7.
CNCc1ccc(-c2ccc(Cl)cc2)o1 was read as TEAD-YAP block -9, GPR151 ag 5.0*, MITF primary 14, FBW7 act 0, GPR151 conf act 0 and GPR119 ag -4.
For NC(=NCCC[C@H](N)C(=O)O)NO the results were TEAD-YAP block -3, GPR151 ag 5.5*, MITF primary -5, FBW7 act 0, GPR151 conf act 0 and GPR119 ag -9.
CCOc1ccccc1NC(=O)c1ccc(F)c(S(=O)(=O)N2CCN(c3ccccn3)CC2)c1 was read as TEAD-YAP block 10, GPR151 ag 6.0*, MITF primary 4, FBW7 act 0, GPR151 conf act -1 and GPR119 ag -2.
`COc1ccc(-c2nc3c[n+](CC(N)=O)ccn3c2Nc2ccccc2C)cc1` gave TEAD-YAP block -7, GPR151 ag 6.7*, MITF primary 13, FBW7 act 0, GPR151 conf act 0 and GPR119 ag 3.
CCc1nnc(NS(=O)(=O)c2ccc(NC(=O)c3ccccc3)cc2)s1 was read as TEAD-YAP block 9, GPR151 ag 2, MITF primary 2 and FBW7 act 0.
`CSc1ccc(SCc2nc[nH]c2C)cc1` gave TEAD-YAP block -16, GPR151 ag 0, MITF primary -1 and FBW7 act 0.
Screening CSc1ncc(Cl)c(C(=O)N(Cc2ccccc2)C2CCS(=O)(=O)C2)n1 (stereo not drawn) returned TEAD-YAP block -3, GPR151 ag 1, MITF primary 12 and FBW7 act 0.
`Cc1ccc(NC(=O)CNC(=O)c2c[nH]c3ccccc23)cc1F` gave TEAD-YAP block 2, GPR151 ag 5.7*, MITF primary 2, FBW7 act 0, GPR151 conf act 0 and GPR119 ag -5.
`O=C(NCCc1ccccc1)c1ccc(OC2CCN(C(=O)C3CC3)CC2)cc1` gave TEAD-YAP block -10, GPR151 ag 0, MITF primary -7 and FBW7 act 0.
`COc1ccc(C(=O)Nc2ccnn2C2CCN(C(=O)C3CCOC3)CC2)cc1` (stereo not drawn) gave TEAD-YAP block -8, GPR151 ag 5.8*, MITF primary 5, FBW7 act 0, GPR151 conf act 1 and GPR119 ag 0.
`CS(=O)(=O)Nc1ccc(-c2cnc3cccc(Nc4ncc([N+](=O)[O-])s4)c3c2)cc1` gave TEAD-YAP block -11, GPR151 ag -1, MITF primary 10 and FBW7 act 0.
For Cc1ccc(S(=O)(=O)NC(CC(=O)O)c2ccc(Cl)cc2)c(C)c1 (stereo not drawn) the results were TEAD-YAP block -2, GPR151 ag 1, MITF primary -11 and FBW7 act 0.
`COc1ccc(C(=O)COC(=O)c2ccccc2NC(=O)c2ccc(Cl)cc2)cc1` gave TEAD-YAP block -4, GPR151 ag 0, MITF primary -14 and FBW7 act 0.
Brc1ccc(SCCc2ccncc2)cc1 was read as TEAD-YAP block 2, GPR151 ag 12*, MITF primary 22, FBW7 act 1, GPR151 conf act -1 and GPR119 ag -14.
`c1ccc(CN2CCC(Nc3nccc(NC4CC4)n3)CC2)cc1` gave TEAD-YAP block 1, GPR151 ag -1, MITF primary 8 and FBW7 act 0.
